The values that follow come from PubChem BioAssay.

This assay can be described thus: RPMI8226 myeloma cell viability, profiling panel, resazurin fluorescence, basal, 24 h, PK04 Diversity Set (AID 1180).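 Further: RPMI8826 multiple myeloma cell line at 5000 cells per well; test concentration not given here.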 The note with it: higher = more signal.
Take `CC=CC1=C(CO)[C@H](O)[C@H]2O[C@H]2[C@H]1O`: the z-score came out at 0.0421.

As to `COCCNC(=O)OCC1CCCC2(CC(OC(=O)NCCc3ccc(F)cc3)CC(CCC(=O)N[C@@H](C)C(=O)OC)O2)O1` (stereo partly specified), the z-score is 1.07.

`CC(C)[C@H](NC(=O)OC(C)(C)C)[C@@H](O)CC(=O)OC(C)(C)C`: the z-score amounted to 0.496.

Consider `CCc1cc2c(nc1CC)CCN(CCC(C)=NOC[C@@H](O)COCc1ccco1)C2`, for which the z-score is -0.0388.

For the compound `CCOC(=O)[C@H](Cc1ccccc1)NC(=O)CCC1CC(OC(=O)NCc2ccc3c(c2)OCO3)CC2(CCCC(COC(=O)NCc3ccccc3)O2)O1` (stereo partly specified), the z-score worked out at 0.676.

Consider `C=CCOC(=O)[C@H]1[C@@H]2C(=O)O[C@@H](c3ccccc3)[C@@H](c3ccccc3)N2[C@@H](c2ccc(OCCOC(=O)[C@H]3C[C@H]4C(=O)N[C@@H](Cc5ccccc5)C(=O)N4[C@H]3c3ccc(O)cc3)cc2)[C@]12C(=O)Nc1ccccc12`, for which the z-score came out at 1.74.

Take `C=CC[C@@H]1C=C[C@H](ON=C2c3cc(OC)ccc3O[C@H](c3cccc(OC)c3)[C@H]2O)[C@@H](CO)O1`: the z-score is -1.37.

Compound `CC(C)(C)N1C(=O)[C@H]2[C@H]3[C@H](O)[C@H](O)CC(=NO[C@@H]4O[C@H](CO)[C@@H](O)[C@H](O)[C@H]4O)[C@@H]3CC[C@H]2C1=O` returned a z-score of -0.449.

In turn, `CC(C)=NOCc1cccc(-c2cc(-c3ccccc3)no2)c1` registered a z-score of -0.975.

As for `C[C@H]1CC[C@@H](C(=O)O)N[C@@H]1c1ccc(C#CCN(C)C)cc1`, the z-score stood at 0.22.

Consider `CO[C@H]1COC(=O)[C@H](C)NC(=O)[C@@H](C)COC(=O)CC=C[C@@H]1C`, for which the z-score was found to be 0.0991.
